Laboratory results as given in PubChem BioAssay.
Calls of active or inactive are those of the source. Unless noted, how the calls were made is not given here.

Tests used:
[1] = compounds binding Alexa647 anti-His antibody – biochemical, small-molecule microarray, 635 nm fluorescence, artefact control for SMM control protein annotation, primary screen (AID 1128); details: higher = more signal;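 further: score merges feature fluorescence with signal-to-noise for each printed compound spot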
[2] = tested on: Human papillomavirus type 1a E7 protein (residues 1-88); assay: HPV1a E7 small-molecule binders, primary screen, biochemical, small-molecule microarray, residues 1-88, 635 nm (AID 1129); details: small-molecule microarray binding, fluorescence 635 nm; higher = more signal
[3] = target: Focal adhesion kinase 1 (Homo sapiens) (UniProt Q05397); assay: PTK2 protein binding on printed compound slides – biochemical, small-molecule microarray, 635/667 nm fluorescence, BSA, DTT, primary screen (AID 1130); details: 635 nm fluorescence, higher = more signal;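 further: composite of spot emission at 667 nm and signal to noise over triplicate slides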
Focal adhesion kinase 1 (Homo sapiens), sequence (Q05397 whole entry, looked up): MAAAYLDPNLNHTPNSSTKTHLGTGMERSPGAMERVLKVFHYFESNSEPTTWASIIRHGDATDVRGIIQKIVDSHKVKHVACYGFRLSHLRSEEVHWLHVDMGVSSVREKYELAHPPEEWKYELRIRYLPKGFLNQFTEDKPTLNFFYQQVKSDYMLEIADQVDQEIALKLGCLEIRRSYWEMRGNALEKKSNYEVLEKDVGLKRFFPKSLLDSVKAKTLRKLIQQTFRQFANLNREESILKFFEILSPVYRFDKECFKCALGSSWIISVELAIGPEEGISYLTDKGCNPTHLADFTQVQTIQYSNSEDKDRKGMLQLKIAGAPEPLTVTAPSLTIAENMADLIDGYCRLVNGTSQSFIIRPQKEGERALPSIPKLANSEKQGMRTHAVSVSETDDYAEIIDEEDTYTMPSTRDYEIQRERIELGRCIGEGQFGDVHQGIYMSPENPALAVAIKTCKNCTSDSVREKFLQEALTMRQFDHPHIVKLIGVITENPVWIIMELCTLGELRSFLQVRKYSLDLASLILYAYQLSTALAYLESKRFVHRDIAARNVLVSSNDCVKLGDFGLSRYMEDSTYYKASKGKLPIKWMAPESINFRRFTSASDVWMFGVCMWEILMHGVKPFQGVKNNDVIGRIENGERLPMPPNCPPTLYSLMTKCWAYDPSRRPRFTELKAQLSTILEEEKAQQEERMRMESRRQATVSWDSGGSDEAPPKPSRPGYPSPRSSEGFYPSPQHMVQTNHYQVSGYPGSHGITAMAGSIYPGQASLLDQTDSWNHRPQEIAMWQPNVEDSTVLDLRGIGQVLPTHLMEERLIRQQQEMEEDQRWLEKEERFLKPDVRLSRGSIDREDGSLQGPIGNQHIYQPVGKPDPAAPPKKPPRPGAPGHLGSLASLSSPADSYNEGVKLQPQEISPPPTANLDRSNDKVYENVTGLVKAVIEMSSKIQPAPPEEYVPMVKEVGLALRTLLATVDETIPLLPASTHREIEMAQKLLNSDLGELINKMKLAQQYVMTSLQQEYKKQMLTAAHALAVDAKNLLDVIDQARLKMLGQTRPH

[4] = tested on: Fibrinogen (Alexa647-labelled); assay: Alexa647-fibrinogen binding to printed small molecules – biochemical, small-molecule microarray, 635/667 nm fluorescence, artefact control for SMM control-protein annotation, profiling panel (AID 1131); details: fibrinogen-A647 binding fluorescence, higher = more signal;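 further: z-score merges 667 nm fluorescence with per-spot signal-to-noise over triplicate slides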
[5] = target: Follistatin (Homo sapiens) (UniProt P19883); assay: FST protein binding to printed compounds – biochemical, small-molecule microarray, 635/667 nm fluorescence, primary screen (AID 1132); details: 635 nm fluorescence, higher = more signal
Follistatin (Homo sapiens), sequence (P19883 whole entry, looked up): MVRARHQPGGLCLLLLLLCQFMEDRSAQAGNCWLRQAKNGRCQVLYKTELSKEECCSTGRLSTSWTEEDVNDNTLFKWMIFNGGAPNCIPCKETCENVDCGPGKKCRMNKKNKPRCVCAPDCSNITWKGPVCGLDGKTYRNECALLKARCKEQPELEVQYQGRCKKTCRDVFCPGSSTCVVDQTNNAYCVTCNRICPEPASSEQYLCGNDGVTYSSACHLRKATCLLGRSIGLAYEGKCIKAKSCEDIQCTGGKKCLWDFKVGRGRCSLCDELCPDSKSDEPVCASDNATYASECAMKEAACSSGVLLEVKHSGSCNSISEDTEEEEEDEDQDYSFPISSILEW

[6] = target: Fibroblast growth factor 2 (Homo sapiens) (UniProt P09038); assay: basic fibroblast growth factor binding to printed compounds – biochemical, small-molecule microarray, 635/667 nm fluorescence, primary screen (AID 1133); details: FGF2, fluorescence 635/667, higher = more signal
Fibroblast growth factor 2 (Homo sapiens), sequence (P09038 whole entry, looked up): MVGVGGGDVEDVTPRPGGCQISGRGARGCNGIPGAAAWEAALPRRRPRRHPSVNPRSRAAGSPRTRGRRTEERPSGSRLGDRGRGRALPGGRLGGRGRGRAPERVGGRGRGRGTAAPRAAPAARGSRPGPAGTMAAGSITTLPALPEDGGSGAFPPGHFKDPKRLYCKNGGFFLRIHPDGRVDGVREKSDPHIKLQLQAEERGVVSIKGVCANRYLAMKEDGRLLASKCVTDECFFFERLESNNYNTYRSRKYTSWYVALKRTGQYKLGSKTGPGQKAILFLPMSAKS

[7] = JC-1 mitochondrial potential readout, lung cancer cells – cell-based, A549, JC-1 fluorescence, basal, 24 h, 100 nL, profiling panel (AID 1138); details: higher = more signal;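 further: A549 lung adenocarcinoma cells under basal conditions with no added stimulus; test concentration not given here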
Lefty1 = Lefty1 protein binding to printed compounds – biochemical, small-molecule microarray, 635/667 nm fluorescence, primary screen (AID 1139); details: fluorescence 635/667, higher = more signal
[8] = tested on: wheat germ agglutinin (Triticum aestivum), Alexa647-labelled; assay: Alexa647-WGA lectin binding to printed small molecules – biochemical, small-molecule microarray, 635/667 nm fluorescence, artefact control for SMM control-protein annotation, profiling panel (AID 1140); details: WGA-A647 binding, 635 nm fluorescence, higher = more signal;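 further: score merges 667 nm feature emission with signal to noise over triplicate slides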
[9] = target: Luciferin 4-monooxygenase (Photinus pyralis) (UniProt P08659); assay: inhibition of purified Photinus pyralis luciferase – biochemical, luminescence, purified enzyme, 2006 set, primary screen (AID 1141); details: purified firefly luciferase, SteadyGlo luminescence, 30 min; higher = more signal, called active from +8 up or from −8 down;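 further: cell-free assay with purified firefly luciferase at 100 ng per well in PBS; test concentration not given here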
Luciferin 4-monooxygenase (Photinus pyralis), sequence (P08659 whole entry, looked up): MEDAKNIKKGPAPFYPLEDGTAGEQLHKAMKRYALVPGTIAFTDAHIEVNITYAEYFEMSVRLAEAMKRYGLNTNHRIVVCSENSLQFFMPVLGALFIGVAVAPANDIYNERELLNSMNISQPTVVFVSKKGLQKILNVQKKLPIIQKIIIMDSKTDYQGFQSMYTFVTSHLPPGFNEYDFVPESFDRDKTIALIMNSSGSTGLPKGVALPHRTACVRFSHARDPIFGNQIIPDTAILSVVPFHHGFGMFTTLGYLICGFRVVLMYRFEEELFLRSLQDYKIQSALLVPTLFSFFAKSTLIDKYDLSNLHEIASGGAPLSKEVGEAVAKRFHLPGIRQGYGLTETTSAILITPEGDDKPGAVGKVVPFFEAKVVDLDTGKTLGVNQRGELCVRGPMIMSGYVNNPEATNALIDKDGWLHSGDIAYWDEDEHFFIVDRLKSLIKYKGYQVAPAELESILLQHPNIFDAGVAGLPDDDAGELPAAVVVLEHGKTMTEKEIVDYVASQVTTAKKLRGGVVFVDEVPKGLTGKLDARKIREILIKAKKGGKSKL

[10] = tested on: Wnt5a (protein binding on small-molecule microarray); assay: small molecules binding Wnt5a protein – biophysical, small-molecule microarray, 635/667 nm fluorescence, primary screen (AID 1142); details: 635 nm fluorescence, higher = more signal;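 further: fluorescence read at 667 nm with signal to noise per printed feature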
[11] = ATP-based viability of Huh7 replicon cells – cell-based, CellTiter-Glo luminescence, basal, 48 h, cytotoxicity control for HCV replication inhibitor project, primary screen (AID 1143); details: higher = more signal, called active from +8 up or from −8 down;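 further: Huh7 hepatoma cells carrying a hepatitis C replication reporter with no stimulus; test concentration not given here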
[12] = Pseudomonas biofilm growth suppression – PAO1 strain, BacTiter-Glo luminescence, LB-PBS, primary screen (AID 1144); details: P. aeruginosa PAO1 biofilm, 12 h, higher = more signal
[13] = basal CRE-LacZ reporter activity in PC12 – cell-based, unstimulated, primary screen (AID 1145); details: no forskolin, luminescence, 4.5 h, higher = more signal, called active from +8 up or from −8 down
[14] = forskolin-driven CRE-LacZ activity in PC12 – cell-based, CRE-LacZ reporter, forskolin-stimulated, primary screen (AID 1146); details: luminescence, 4.5 h, higher = more signal, called active from +8 up or from −8 down;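 further: PC12 cells with 6xCRE LacZ reporter stimulated by forskolin 10 µM; beta-galactosidase reporter signal reflecting CREB driven transcription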
[15] = target: Streptavidin (Streptomyces avidinii) (UniProt P22629); assay: compounds binding control protein streptavidin – biophysical, small-molecule microarray, 635/667 nm fluorescence, artefact control for SMM compound annotation, primary screen (AID 1147); details: higher = more signal;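 further: signal reflects streptavidin binding to arrayed compounds as a control protein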
Streptavidin (Streptomyces avidinii), sequence (P22629 whole entry, looked up): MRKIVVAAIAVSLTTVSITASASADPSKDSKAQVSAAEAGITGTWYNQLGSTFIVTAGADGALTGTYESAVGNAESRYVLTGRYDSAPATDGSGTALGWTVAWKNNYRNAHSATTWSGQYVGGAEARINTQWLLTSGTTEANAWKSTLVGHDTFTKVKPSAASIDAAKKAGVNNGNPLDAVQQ

[16] = probe aInhba binding on compound microarray – biochemical, small-molecule microarray, 635/667 nm fluorescence, primary screen (AID 1148); details: higher = more signal;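 further: score merges 667nm spot fluorescence with signal-to-noise for antibody binding to printed compounds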
Torsin-1A (Homo sapiens) [17] = target: Torsin-1A (Homo sapiens) (UniProt O14656); assay: TOR1A wild-type binding on microarray – cell lysate, small-molecule microarray, lysate, 635/667 nm, primary screen (AID 1149); details: COS7 hTOR1A-WT lysate, 635 nm fluorescence, higher = more signal
Torsin-1A (Homo sapiens), sequence (O14656 whole entry, looked up): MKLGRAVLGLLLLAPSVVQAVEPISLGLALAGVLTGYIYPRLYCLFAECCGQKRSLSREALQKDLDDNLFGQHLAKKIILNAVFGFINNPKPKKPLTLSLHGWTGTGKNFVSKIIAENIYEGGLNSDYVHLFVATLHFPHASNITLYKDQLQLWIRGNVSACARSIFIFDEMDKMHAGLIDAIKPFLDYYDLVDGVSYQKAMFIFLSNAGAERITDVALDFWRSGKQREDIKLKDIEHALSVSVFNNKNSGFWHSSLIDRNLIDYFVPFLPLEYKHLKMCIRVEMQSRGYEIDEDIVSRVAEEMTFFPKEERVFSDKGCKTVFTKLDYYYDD

Torsin-1A (Homo sapiens) [18] = target: Torsin-1A (Homo sapiens) (UniProt O14656); assay: torsin A mutant lysate binding on microarrays – cell lysate, small-molecule microarray, COS7 lysate, 635/667 nm fluorescence, primary screen (AID 1150); details: COS7 hTOR1A mutant lysate, 635 nm fluorescence, higher = more signal;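 further: score pools 667 nm emission and signal to noise measuring lysate protein binding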
[19] = tested on: Sonic hedgehog protein (Shh); assay: Sonic hedgehog microarray binding compounds – biochemical, small-molecule microarray, 635/667 nm fluorescence, primary screen (AID 1151); details: 635 nm fluorescence, higher = more signal;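 further: Shh protein binding to compounds spotted on small-molecule microarray slides; score combines spot fluorescence intensity with signal-to-noise across triplicate slides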

| Compound | composite z-score [1] | composite z-score [2] | composite z-score [3] | composite z-score [4] | composite z-score [5] | composite z-score [6] | z-score [7] | composite z-score (Lefty1) | composite z-score [8] | z-score [9] | composite z-score [10] | z-score [11] | z-score [12] | z-score [13] | z-score [14] | composite z-score [15] | composite z-score [16] | composite z-score (Torsin-1A (Homo sapiens) [17]) | composite z-score (Torsin-1A (Homo sapiens) [18]) | composite z-score [19] |
| --- | --- | --- | --- | --- | --- | --- | --- | --- | --- | --- | --- | --- | --- | --- | --- | --- | --- | --- | --- | --- |
| CO[C@H]1O[C@H](CO)[C@@H](OC(=O)Nc2ccc(C(F)(F)F)cc2)[C@H](OC(=O)Nc2ccccc2-c2ccccc2)[C@@H]1OC(=O)Nc1ccccc1-c1ccccc1 | 2.01 | 1.1 | 0.799 | 0.911 | 1.3 | 0.697 | 0.284 | 1.08 | 1.04 | 0.798 (inactive) | 0.229 | -4.02 (inactive) | 0.821 (inactive) | 0.148 (inactive) | 0.892 (inactive) | 1.02 | 0.228 | 0.363 | 0.979 | 1.34 |
| C=CC[C@@]1(C(=O)O)N=C(c2ccc(OCCCO)cc2)O[C@@H]1c1ccccc1CN=[N+]=[N-] | 0.706 | 0.86 | 0.518 | 0.68 | 0.939 | 0.381 | -0.472 | 0.588 | 1.24 | -0.926 (inactive) | 0.229 | -1.9 (inactive) | -1.6 (inactive) | -0.183 (inactive) | -1.13 (inactive) | 1.93 | -0.0736 | -0.0975 | 0.884 | 0.582 |
| NC(=O)NCC#Cc1ccc2c(c1)[C@]1(C(=O)N2)[C@H](C(=O)Nc2nc3ccccc3s2)[C@H]2C(=O)O[C@H](c3ccccc3)[C@H](c3ccccc3)N2[C@@H]1c1ccc(OCCO)cc1 | -0.497 | 0.094 | 0.268 | -0.3 | 1.37 | 0.746 | -2.21 | -0.276 | 0.441 | -1.96 (inactive) | 0.262 | 0.378 (inactive) | -1.02 (inactive) | 0.182 (inactive) | -0.199 (inactive) | 1.11 | 0.264 | -0.657 | -0.628 | 0.287 |
| C=CCC(OC(C)=O)[C@@H]1[C@@H](N(Cc2ccc(-c3cccc(C(F)(F)F)c3)o2)C(=O)c2cccc3ccccc23)c2cc(OCCCO)ccc2N1C(=O)c1ccc2ccccc2n1 (stereo not given in full) | -0.188 | -0.696 | -0.323 | -0.0203 | 0.587 | 0.0226 | -0.431 | 0.375 | -0.0681 | 0.587 (inactive) | -0.0713 | -1.33 (inactive) | -0.214 (inactive) | -0.258 (inactive) | 0.0155 (inactive) | -0.32 | -0.024 | 0.17 | -0.662 | 0.259 |
| CC(C)CNC(=O)[C@@]1(C)c2ccccc2C(=O)N(Cc2cc(F)cc(C(F)(F)F)c2)[C@H]1c1ccc(CO)cc1 | 0.83 | 0.85 | 0.0301 | 0.51 | 1.16 | 0.803 | 0.165 | 0.372 | 0.154 | 0.189 (inactive) | 0.03 | 0.169 (inactive) | -0.428 (inactive) | -0.321 (inactive) | 0.13 (inactive) | -0.26 | -0.0719 | 0.194 | 0.127 | 1.23 |
| CC(C)[C@@H](C(=O)O)n1cc(-c2ccccc2)nn1 | 0.808 | 1.14 | 0.866 | 0.924 | 0.098 | 0.112 | -0.138 | -0.0617 | 1.15 | 0.131 (inactive) | 0.0953 | 0.0466 (inactive) | 0.69 (inactive) | 0.251 (inactive) | 0.0824 (inactive) | 1.23 | 0.019 | 0.466 | 1.16 | 0.128 |
| Cc1c(-c2ccc(-c3ccc(Cl)c(Cl)c3)o2)nc(-c2ccccc2)c2c1CO[Si]2(C(C)C)C(C)C | 0.466 | 0.168 | -0.0127 | 0.407 | -0.161 | -0.255 | -0.777 | 0.351 | 0.284 | -0.056 (inactive) | -0.0882 | -0.98 (inactive) | 0.163 (inactive) | -0.882 (inactive) | 1.86 (inactive) | -0.107 | -0.179 | -0.455 | -0.474 | 0.426 |
| C[C@H]1NC(=O)C([C@@H](C)OCc2ccccc2)NC(=O)[C@@]23C(=O)N[C@@H](Cc4ccccc4)C2[C@H](C)[C@@]2(C)O[C@H]2C3/C=C/C/C=C\CNC1=O (stereo not given in full) | 0.296 | -0.728 | -0.235 | -0.394 | 0.425 | 0.545 | 0.919 | 0.459 | -0.682 | -1.02 (inactive) | 0.0077 | -1.16 (inactive) | 1.3 (inactive) | 4.12 (inactive) | -0.836 (inactive) | -0.556 | -0.179 | 0.378 | 0.352 | 0.551 |
| [N-]=[N+]=NCc1ccccc1C[C@]1(C(=O)NCc2ccccc2)N=C(c2ccc(OCCCO)cc2)O[C@H]1c1ccccc1CN=[N+]=[N-] | 1.75 | 0.986 | 0.586 | 0.91 | 0.821 | -0.31 | 0.064 | -0.503 | 0.328 | -1.16 (inactive) | 0.477 | -4.58 (inactive) | -0.333 (inactive) | 1.27 (inactive) | -1.73 (inactive) | 0.208 | 0.237 | 0.135 | 0.623 | -0.603 |
| COCCOC(=O)N1C(=O)[C@@]2(c3cc(C#CCC(C(=O)OC)C(=O)OC)ccc31)[C@H](C(=O)N1CCCCCCC1)[C@H]1C(=O)O[C@H](c3ccccc3)[C@H](c3ccccc3)N1[C@@H]2c1ccccc1OCCO | 2.09 | 1.18 | 0.945 | 0.775 | 1.45 | 1.43 | -1.49 | 0.884 | 1.46 | -0.694 (inactive) | 1.21 | -5.66 (inactive) | -0.728 (inactive) | -0.475 (inactive) | -0.981 (inactive) | 2.68 | 1.91 | 1.27 | 1.23 | 2.06 |
